Potency and affinity values are given separately. Results filed as inconclusive are left out. Calls of active or inactive are those of the source. Unless noted, how the calls were made is not given here.
Assays:
[1] = cytotoxicity in PAX8-dependent RMG-1 cells, dose response, cell-based, cherry-pick (AID 687029;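 active means signal drop whose fitted half-maximal concentration is at most twice the top valid dose, in every test run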;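 further: cells exposed to compound for 96 hours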); conditions: RMG-1 viability, CellTiterGlo ATP luminescence, 96 h; series mostly up to 35 µM
[2] = cytotoxicity in IOSE-T80 ovarian epithelial cells, dose response, selectivity assay for PAX8 inhibitor project, cell-based, cherry-pick (AID 687032;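 active means fitted half-maximal concentration for viability loss no higher than twice the top valid dose, in every repeat run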;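 further: cells exposed to compound for 96 h before reading; 0% = neutral control wells and -100% = 2 µM mitoxantrone kill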); conditions: CellTiterGlo ATP luminescence, 96 h; series mostly up to 35 µM
[3] = inhibitors of CMV-promoter luciferase reporter, dose response, counter-screen for Pax8 inhibitor project, cell-based, HEK293, luminescence, dry powder (AID 743020;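 active means signal-lowering compounds whose fitted half-maximal concentration is at or below twice the top tested dose in every run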;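 further: HEK293 cells stably expressing the CMV luciferase reporter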); conditions: SteadyGlo luminescence, 24 h; series mostly up to 35 µM
[4] = non-specific cell cytotoxicity, dose response, cytotoxicity control for PAX8 inhibitor project, plate reader, dry powder samples (AID 743021); conditions: cell line, non-specific cytotoxicity counter-screen; series mostly up to 35 µM
[5] = IGROV1 ovarian cancer cell cytotoxicity, dose response, PAX8 inhibitor project, plate reader, dry powder samples (AID 743043); conditions: series mostly up to 35 µM;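 further: more negative means fewer viable cells or more cytotoxicity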
[6] = NIH:OVCAR-3 ovarian cancer cell cytotoxicity, dose response, PAX8 inhibitor project, plate reader, dry powder samples (AID 743044); conditions: NIH:OVCAR-3 ovarian cancer cell viability; max activity: at 35 µM, active compounds read low unless noted; series mostly up to 50 µM
[7] = IOSE-T80 ovarian epithelial cell cytotoxicity, dose response, cytotoxicity control for PAX8 inhibitor project, plate reader, dry powder samples (AID 743045); conditions: IOSE-T80 ovarian epithelial cells; series mostly up to 35 µM;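 further: 0% = neutral control median and -100% = positive control median; more negative values mean more cell killing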
[8] = A2780 ovarian cancer cell cytotoxicity, dose response, cytotoxicity control, plate reader, dry powder samples (AID 743046); conditions: series mostly up to 35 µM;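 further: 0% = neutral control wells and -100% = cytotoxic reference compound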
[9] = cytotoxicity in OVCAR8 ovarian cancer cells, dose response, PAX8 project, cell-based, plate reader, dry powder samples (AID 743197); conditions: series mostly up to 35 µM

Measured: max activity

Cc1ccc(S(=O)(=O)Nc2ccc3c(c2)C(=O)N([C@@H](C)CO)C[C@@H](C)[C@@H](CN(C)Cc2ccc(C(F)(F)F)cc2)OCCCC[C@@H](C)O3)cc1
inactive: [1] | [2] | [3] | [4] | [5] | [6] -26.4% [at 8 µM, active compounds read low] | [7] | [8] | [9]

O=C(C[C@@H]1CC[C@@H]2[C@H](COC[C@H](O)CN2S(=O)(=O)c2cccc(Cl)c2)O1)Nc1ccc(-c2ccccc2)cc1
inactive: [1] | [2] | [3] | [4] | [5] | [6] -18.5% | [7] | [8] | [9]

C[C@H]1CN([C@@H](C)CO)C(=O)CCCn2nncc2CO[C@@H]1CN(C)C(=O)Nc1ccc(-c2cccs2)cc1
inactive: [1] | [2] | [3] | [4] | [5] | [6] -29.9% | [7] | [8] | [9]

C[C@@H]1CCCCO[C@@H](CN(C)Cc2ccc(C(F)(F)F)cc2)[C@H](C)CN([C@H](C)CO)C(=O)c2cc(NC(=O)Cc3ccccc3)ccc2O1
inactive: [1] | [2] | [3] | [4] | [5] | [6] -36.2% | [7] | [8] | [9]

C[C@@H]1CCCCO[C@H](CN(C)C(=O)Cc2ccccc2)[C@H](C)CN([C@@H](C)CO)C(=O)c2cc(NC(=O)Nc3ccc(C(F)(F)F)cc3)ccc2O1
inactive: [1] | [2] | [3] | [4] | [5] | [6] 13.6% | [7] | [8] | [9]

C[C@@H]1CN([C@H](C)CO)C(=O)c2cc(NC(=O)Nc3ccc(C(F)(F)F)cc3)ccc2O[C@@H](C)CCCCO[C@H]1CN(C)C(=O)Nc1ccc(F)cc1
inactive: [1] | [2] | [3] | [4] | [5] | [6] -1.73% | [7] | [8] | [9]

O=C(c1ccc(F)cc1)N1C[C@@H]2N[C@H](C1)C2c1ccc(-c2ccc(F)cc2)cc1 (stereo partly specified)
inactive: [1] | [2] | [3] | [4] | [5] | [6] -17.2% [at 4.2 µM, active compounds read low] | [7] | [8] | [9]

C[C@@H]1CCCCO[C@H](CN(C)Cc2ccccc2)[C@H](C)CN([C@H](C)CO)C(=O)c2cc(NC(=O)Nc3ccc(C(F)(F)F)cc3)ccc2O1
inactive: [1] | [2] | [3] | [4] | [5] | [6] -9.62% | [7] | [8] | [9]

C[C@@H]1CN([C@@H](C)CO)C(=O)c2cc(NS(=O)(=O)c3ccccc3)ccc2O[C@@H](C)CCCCO[C@@H]1CN(C)Cc1ccc(C(F)(F)F)cc1
inactive: [1] | [2] | [3] | [4] | [5] | [6] -5.59% | [7] | [8] | [9]

C[C@H](CO)N1C[C@H](C)[C@H](CN(C)C(=O)Nc2ccc(-c3cccs3)cc2)OCc2cnnn2CCCC1=O
inactive: [1] | [2] | [3] | [4] | [5] | [6] -11.7% | [7] | [8] | [9]

CN1c2ccc(C#Cc3cccnc3)cc2[C@@H]2[C@@H](CCN2C(=O)Cc2cccnc2)[C@@H]1CO
inactive: [1] | [2] | [3] | [4] | [5] | [6] 17.5% [at 16 µM, active compounds read low] | [7] | [8] | [9]

C[C@@H]1CCCCO[C@H](CN(C)Cc2ccncc2)[C@H](C)CN([C@@H](C)CO)C(=O)c2cc(NC(=O)Nc3ccc(C(F)(F)F)cc3)ccc2O1
inactive: [1] | [2] | [3] | [4] | [5] | [6] -11.1% [at 0.26 µM, active compounds read low] | [7] | [8] | [9]

C[C@@H]1CN([C@H](C)CO)C(=O)c2cc(NC(=O)Nc3ccc(C(F)(F)F)cc3)ccc2O[C@@H](C)CCCCO[C@H]1CN(C)Cc1ccc(Cl)c(Cl)c1
inactive: [1] | [2] | [3] | [4] | [5] | [6] 8.01% [at 8 µM, active compounds read low] | [7] | [8] | [9]

C[C@@H]1CN([C@H](C)CO)C(=O)Cc2cc(NC(=O)Cc3ccccc3)ccc2O[C@@H]1CN(C)Cc1ccc(C(F)(F)F)cc1
inactive: [1] | [2] | [3] | [4] | [5] | [6] -9.67% [at 0.26 µM, active compounds read low] | [7] | [8] | [9]

C[C@@H]1CN([C@H](C)CO)C(=O)c2cc(NC(=O)Nc3ccccc3)ccc2O[C@@H](C)CCCCO[C@H]1CN(C)Cc1ccc(Cl)c(Cl)c1
inactive: [1] | [2] | [3] | [4] | [5] | [6] -19.3% | [7] | [8] | [9]

COc1cccc(S(=O)(=O)N(C)C[C@H]2OCc3ccccc3-c3c(n(C)c4ccccc34)C(=O)N([C@@H](C)CO)C[C@H]2C)c1
inactive: [1] | [2] | [3] | [4] | [5] | [6] -13.7% | [7] | [8] | [9]

COc1ccc(NC(=O)Nc2ccc3c(c2)C(=O)N([C@@H](C)CO)C[C@@H](C)[C@@H](CN(C)Cc2ccc(C(F)(F)F)cc2)OCCCC[C@@H](C)O3)cc1
inactive: [1] | [2] | [3] | [4] | [5] | [6] -11.3% | [7] | [8] | [9]

C[C@@H]1CCCCO[C@H](CN(C)C)[C@H](C)CN([C@H](C)CO)C(=O)c2cc(NC(=O)Nc3cccc4ccccc34)ccc2O1
inactive: [1] | [2] | [3] | [4] | [5] | [6] 24.8% [at 4.2 µM, active compounds read low] | [7] | [8] | [9]

C[C@@H]1CN([C@@H](C)CO)C(=O)c2cc(NC(=O)c3ccccc3)ccc2O[C@@H](C)CCCCO[C@H]1CN(C)Cc1ccc(C(F)(F)F)cc1
inactive: [1] | [2] | [3] | [4] | [5] | [6] -28.2% [at 0.26 µM, active compounds read low] | [7] | [8] | [9]

C[C@@H]1CCCCO[C@@H](CN(C)S(=O)(=O)c2ccc(Cl)cc2)[C@H](C)CN([C@@H](C)CO)C(=O)c2cc(NS(=O)(=O)c3ccc(Cl)cc3)ccc2O1
inactive: [1] | [2] | [3] | [4] | [5] | [6] -34.3% [at 16 µM, active compounds read low] | [7] | [8] | [9]

C[C@@H]1CCCCO[C@@H](CN(C)Cc2ccc(C(F)(F)F)cc2)[C@H](C)CN([C@H](C)CO)C(=O)c2cc(NS(=O)(=O)c3ccc(Cl)cc3)ccc2O1
inactive: [1] | [2] | [3] | [4] | [5] | [6] -15.2% [at 1.1 µM, active compounds read low] | [7] | [8] | [9]

C[C@@H]1CCCCO[C@H](CN(C)Cc2ccc(C(F)(F)F)cc2)[C@H](C)CN([C@H](C)CO)C(=O)c2cc(NS(=O)(=O)c3ccc(F)cc3)ccc2O1
inactive: [1] | [2] | [3] | [4] | [5] | [6] -10.2% | [7] | [8] | [9]

C[C@H](O)C#Cc1ccc2c(c1)O[C@H](CN(C)Cc1ccc(-c3ccccc3)cc1)[C@@H](C)CN([C@H](C)CO)S2(=O)=O
inactive: [1] | [2] | [3] | [4] | [5] | [6] 15.2% [at 16 µM, active compounds read low] | [7] | [8] | [9]

C[C@H](CO)N1C[C@H](C)[C@H](CN(C)Cc2ccc3c(c2)OCO3)OCCCC[C@H](C)Oc2ccc(NS(=O)(=O)c3ccc(Cl)cc3)cc2C1=O
inactive: [1] | [2] | [3] | [4] | [5] | [6] 2.84% | [7] | [8] | [9]

C[C@@H]1CN([C@H](C)CO)C(=O)c2cc(NC(=O)Nc3ccc(F)cc3)ccc2O[C@@H](C)CCCCO[C@H]1CN(C)C(=O)Nc1ccc(F)cc1
inactive: [1] | [2] | [3] | [4] | [5] | [6] 13.6% | [7] | [8] | [9]

C[C@@H]1CCCCO[C@@H](CN(C)Cc2ccccc2)[C@@H](C)CN([C@H](C)CO)C(=O)c2cc(NC(=O)Nc3ccc(C(F)(F)F)cc3)ccc2O1
inactive: [1] | [2] | [3] | [4] | [5] | [6] -13.2% | [7] | [8] | [9]

C[C@@H]1CN([C@@H](C)CO)C(=O)c2cc(NC(=O)NC3CCCCC3)ccc2O[C@@H](C)CCCCO[C@H]1CN(C)Cc1ccc(C(F)(F)F)cc1
inactive: [1] | [2] | [3] | [4] | [5] | [6] -25.9% | [7] | [8] | [9]

C[C@@H]1CCCCO[C@H](CN(C)Cc2ccc(C(F)(F)F)cc2)[C@H](C)CN([C@@H](C)CO)C(=O)c2cc(NC(=O)Nc3ccc(F)cc3)ccc2O1
inactive: [1] | [2] | [3] | [4] | [5] | [6] -17.3% | [7] | [8] | [9]

O=C(C[C@H]1CC[C@H]2[C@@H](COC[C@@H](O)CN2Cc2ccc(F)cc2)O1)NCc1ccccc1Cl
inactive: [1] | [2] | [3] | [4] | [5] | [6] -7.1% | [7] | [8] | [9]

Reference: PubChem BioAssay
